From PubChem BioAssay AID2289 (National Center for Advancing Translational Sciences (NCATS), 2010)
Values joined by “and” are separate entries in the source; they are usually repeats but may differ in a detail not shown here. Equal values may be shown once. The campaign covered roughly 340,000 compounds. About 3,300 (0.97%) were called active. Roughly 9% stayed inconclusive and do not appear here. The call rests on the fitted dose curve; in most records, active means well fitted inhibition curve with a large enough effect; inconclusive means small, poorly fitted or top-dose-only effect, or effect the other way; inactive means flat fitted curve, though single readings scatter. Some of the results follow.

Test: qHTS Assay for Modulators of miRNAs and/or Inhibitors of miR-21; further: nearly all actives have a fitted effect of over 55% in size
Settings: HeLa miR-21-FLuc reporter, luciferase luminescence, 48 h; actives lower the signal
From the text: MLSCN Grant: 1 R21 NS059478-01 Assay Provider: Qihong Huang, The Wistar Institute NCGC Assay Overview: MicroRNAs (miRNAs) are endogenously encoded small (~20-25 nucleotides), nonprotein-coding RNAs that are involved in post-transcriptional repression of target messenger RNAs (mRNAs) (Le and Hannon, 2004). Estimated to be involved in the regulation of 30% of all protein-coding mRNAs (Filipowicz et al., 2008), miRNAs play a significant role in many biological processes including cellular differentiation and tissue development (Ghildiyal and Zamore, 2009).
NCGC Assay Protocol Summary: Reagents: HeLa cells stably expressing firefly luciferase (FLuc) under the control of a CMV promoter (upstream) and a miR-21 binding sequence directly downstream of the gene. These cells endogenously express miR-21. Control compounds used were compound C3 (provided by collaborator), N6-phenyladenosine (MP Biomedicals, 0215379625), and DMSO. Assay Summary: 6uL of HeLa miR-21-FLuc cells in assay buffer (DMEM, Invitrogen #21063-029; 10% FBS, HyClone #SH30071.03) were dispensed at 2000cells/well (3.3 x 10^5 cells/mL) into Greiner solid-white TC-treated 1536-well plates using a Multidrop Combi (Thermo Fisher Scientific). Plates were incubated for one hour at 37 degree Celsius, 95% humidity, 5% CO2. These assay plates were then treated with 23nL of compound or DMSO using a Kalypsys pin tool, which allows for delivery of a 24-point titration of each compound to the assay plate, with a final compound concentration ranging from approximately 40uM to 5pM. Assay plates were then incubated for 48 hours. After incubation, plates were allowed to come to RT for one hour prior to delivery of 3uL of 3X luciferase detection reagent. After a 15 minute incubation to allow for cell lysis, luciferase activity was measured using a ViewLux CCD imager (PerkinElmer), with an average exposure time of 2-12 seconds. Keywords: NIH Roadmap, MLPCN, MLSMR, qHTS, miR-21, microRNA, firefly luciferase, FLuc.
Potency means the concentration at half of the fitted maximal effect.

Potency, active:
CCOC(=O)c1sc2nc(-c3cccnc3)ccc2c1N 0.369 µM
COc1cc(SC)ccc1C(=O)NCCOc1ccc(F)cc1 7.36 µM
Cc1ccccc1NC(=O)c1ccc2c(c1)N(C)CCS2 3.69 µM
COc1ccccc1Oc1ncnc2c1cnn2-c1ccccc1 5.85 µM
O=C(Nc1ccn(-c2ccccc2)n1)c1ccccc1Br 13.1 µM
COc1cc(SC)ccc1C(=O)NCCOc1ccccc1Cl 2.93 µM
O=C(O)c1cccc(NC(=S)N/N=C/c2ccccc2OCc2ccc(Br)cc2)c1 11.7 µM
Cc1ccsc1C(=O)NCCc1c[nH]c2ccccc12 14.7 µM
Cc1cc(SCCOc2ccccc2)nc(N)n1 16.5 µM
CCCCOC(=O)Nc1ccc2c(C)cc(=O)oc2c1 1.17 µM
Cc1cccc(NC(=O)c2cc3ccccc3oc2=O)c1 0.329 µM
N/C(=N\OC(=O)Cc1ccccc1)c1ccccc1Cl 5.85 µM
CCCc1cc(C(=O)Nc2cc(C)ccc2O)no1 3.69 µM
Fc1ccccc1-c1nc(-c2ccccc2)no1 1.17 µM
C/C(=N\Nc1nncc2ccccc12)c1cccc(OC(F)F)c1 0.414 µM
COc1ccccc1C(=O)COC(=O)c1ccc(N(C)C)cc1 3.29 µM
Nc1nc2ccc(-c3nc4ccccc4o3)cc2s1 0.927 µM
Cc1cc2oc(C(=O)Nc3nonc3C)c(C)c2cc1C 0.656 µM
Oc1c(C2=NCCNC(C(F)(F)F)=C2)ccc2ccccc12 2.07 µM
Cc1ccc(NC(=O)OCc2cccs2)cc1 1.31 µM
CCn1nccc1C(=O)Nc1ccc(Cl)c(Cl)c1 8.26 µM
Cc1ccc2oc(C(=O)Nc3nonc3C)c(C)c2c1 4.65 µM
Cc1nc2ccccc2nc1N/N=C/c1ccc(O)cc1 18.5 µM
O=C(O)c1cnn(-c2nc(-c3ccc(Br)cc3)cs2)c1C(F)(F)F 11.7 µM
O=C(NC(=S)Nc1ccc2c(c1)C(=O)c1ccccc1C2=O)c1ccc(F)cc1 2.93 µM
COc1cc2sc(NC(=O)c3ccco3)nc2cc1Cl 0.585 µM
Cc1ccc(NC(=O)CCOc2ccccc2)cc1 5.85 µM and 8.26 µM
CCOC(=O)c1oc2c(c1C)/C(=N/O)CCC2 11.7 µM
COc1ccc(NC(=O)CSc2nc(SC)ns2)cc1 6.56 µM
COc1ccc(NC(=S)c2ccccc2)cc1 6.56 µM
COC(=O)Nc1ccc(OCc2ccccc2)cc1 5.21 µM
CCOc1ccc(NC(=O)Cc2ccccc2)cc1 2.61 µM
Cc1cc(NC(=O)c2ccco2)ccc1-n1cnnn1 7.36 µM
COc1cccc(C(=O)Nc2ccc3c(C)cc(=O)oc3c2)c1 0.329 µM
Cc1nn(Cc2ccccc2Cl)c(Cl)c1C(=O)NCCc1ccccc1 2.07 µM
Cc1ccc(NC(=O)Nc2ccc3c(c2)OCO3)nc1 2.33 µM
Cc1cc(C)cc(Nc2ccc(C(=O)O)cc2N)c1 18.5 µM
CN(c1cc(=O)n2ccccc2n1)C1CCCCC1 13.1 µM
Cc1nc2scc(-c3ccccc3)c2c(=O)n1N=C1C=CC(=O)C=C1 10.4 µM
N/C(CS(=O)(=O)c1ccccn1)=N\OC(=O)c1ccccc1Cl 4.65 µM
COc1ccccc1Nc1ncc2c(n1)CCN(CC(C)C)C2 6.56 µM
CC(=O)Nc1nnc(COc2ccc(Cl)cc2)s1 3.29 µM
COc1nc(Nc2cccc(C(F)(F)F)c2)nc(OC)n1 14.7 µM
CC1CCN(C(=O)c2cc(-c3ccco3)on2)CC1 3.69 µM
Cc1ccc(Oc2ncnc3sccc23)cc1 14.7 µM
Fc1ccc(-c2cc(-c3nc(-c4ccccc4)no3)[nH]n2)cc1 5.85 µM
CC(C)c1ccc(CNc2nc(-c3ccco3)nn2C(=O)c2ccc([N+](=O)[O-])cc2)cc1 2.07 µM
Nc1nnc(COc2ccc(Br)cc2Br)s1 5.21 µM
O=C(Nc1cccc(Cl)c1)OCc1ccccn1 6.56 µM
CCOC(=O)c1oc2ccc(/C=N/O)c(Cl)c2c1C 8.26 µM
O=C(Cn1cccc1C(=O)c1ccccc1)NCc1ccccc1Cl 11.7 µM
O=C(Nc1ccccc1)OCCOc1ccccc1 3.69 µM
O=C(Cc1c(Cl)cccc1Cl)OCc1ccccn1 18.5 µM
COc1cccc(C(=O)Nc2ccc3c(c2)C(=O)c2ccccc2C3=O)c1 2.93 µM
Cc1cc(N2CCN(C)CC2)nc2ccc(NC(=O)Nc3ccccc3Cl)cc12 0.585 µM
CCOC(=O)NC(=O)CSc1nc(-c2ccc(C)c(C)c2)cn1-c1ccccc1 6.56 µM
Nc1c(Cl)cc2c(c1Oc1ccccc1)C(=O)c1ccccc1C2=O 4.14 µM
CC(C)CC(=O)Nc1ccc2nn(-c3ccccc3)nc2c1 0.656 µM
CC1CN(C(=O)N2CCC(C(=O)NCc3cccs3)CC2)c2ccccc2O1 (stereo unspecified) 1.47 µM
CCC(=O)NC(=S)Nc1ccc(-c2nc3ccc(C)cc3s2)cc1 8.26 µM
Cc1nc(NC(=O)/C=C/c2ccccc2)sc1C(=O)N(C)C 13.1 µM
N/C(=N\OC(=O)Cc1ccc(Cl)cc1)c1ccccn1 13.1 µM
COc1ccc(/C(C)=N/Nc2nncc3ccccc23)cc1 0.826 µM
O=C(O)c1cnn(-c2nc(-c3ccc(F)cc3)cs2)c1C(F)(F)F 14.7 µM
CN(C)c1ccc(/C=N/N=C/c2ccccc2O)cc1 2.61 µM
COc1ccc(-c2nc3ccc(NS(C)(=O)=O)cc3o2)cc1 1.17 µM
Cn1cccc1CC(=O)N/N=C/c1ccc(C(C)(C)C)cc1 10.4 µM
Cc1ccnc(NC(=O)c2cc3ccccc3oc2=O)c1 0.414 µM
CCOc1ccc(N=C(/C(C(=O)C(=O)N2CCOCC2)=C(\O)c2ccccc2)c2ccccc2)cc1 3.69 µM
Cc1c(/C=C/C(=O)c2ccc(O)cc2)cnn1C 18.5 µM
COc1ccc2nc(SCc3ccccc3)nc(C)c2c1 1.17 µM
Cc1nn(-c2ccccc2)c(Cl)c1/C=N/NC(=O)c1ccccc1F 4.65 µM
CNc1oc(/C=C/c2cccc(OC)c2)nc1C#N 2.93 µM
Cc1cc(C(=O)Nc2ccc3ccccc3c2)oc1C 0.293 µM
N/C(=N\OC(=O)c1ccc2ccccc2c1)c1ccncc1 0.585 µM
COc1ccc2c(CC(=O)N3CCc4ccccc43)coc2c1 2.93 µM
COc1ccc2nc(NC(=O)c3cccnc3SC)sc2c1 2.93 µM
N#Cc1ccccc1OCc1nnc(-c2ccccc2Br)o1 1.31 µM
CCOC(=O)c1cc(-c2ccccc2)sc1N 18.5 µM
O=C(c1cc(COc2ccc(F)cc2F)on1)N1C[C@H]2CC[C@H]1C2 13.1 µM
N/C(=N\OC(=O)CCC1CCCC1)c1ccccn1 3.29 µM
O=C(Nc1ccccc1F)N1CCc2ccccc2C1 4.65 µM
Cc1ccc(OCC(=O)O/N=C(\N)c2ccccn2)cc1 3.29 µM
O=C(Nc1ccccc1)c1ccc(-c2ccccc2C(F)(F)F)o1 13.1 µM
COc1cc(/C=N/Nc2nc3ccccc3s2)ccc1O 2.93 µM
c1ccc(SCc2nc3ccccc3s2)nc1 3.69 µM
O=C(/C=C/c1ccc2c(c1)OCCCO2)c1ccccc1O 2.07 µM
COc1ccc(/C(C)=N/NC(=O)c2ccccc2N)cc1 18.5 µM
CC(C)(C)C(=O)Nc1ccc(-c2nc3ccc(NC(=O)C(C)(C)C)cc3[nH]2)cc1 0.414 µM
O=C(CSc1ncnc2ccccc12)c1ccc2c(c1)OCCO2 2.07 µM
CC(C)c1ccc(/C=C/C(=O)N2CCOCC2)cc1 2.93 µM
CN(C)c1ccc(/C=C(/C#N)C(=O)NCc2ccccc2)o1 14.7 µM
CC(C)Sc1nc(N)nc(-c2cccs2)c1C#N 2.93 µM
CNc1nc(Nc2ccc(C)c(Cl)c2)nc(N)c1[N+](=O)[O-] 3.29 µM
CC(C)c1ccc(NC(=S)NN2CCOCC2)cc1 16.5 µM
COc1ccc(C(C#N)N2N=C(c3ccccc3)CC2c2ccccc2)cc1OC (stereo unspecified) 10.4 µM
O=C(Nc1cccc(O)c1)c1c(O)c2ccccc2[nH]c1=O 1.47 µM
O=C(CSc1ccc(F)cc1)Nc1ccc(C2SCCS2)cc1 11.7 µM
Cc1cc(C)n2nc(-c3cccc(Br)c3)cc2n1 3.29 µM
CCc1c(C)c2ccc(O)c(CN3CCN(c4ccccc4)CC3)c2oc1=O 6.56 µM
Cc1ccc(Nc2nc(N)c([N+](=O)[O-])c(NCCO)n2)cc1C 13.1 µM
CC(C)N1CCC(=NNC(=O)c2cccs2)CC1 6.56 µM
O=[N+]([O-])c1ccccc1/C=N/OCc1ccccc1 14.7 µM
O=C(O)c1cc(N/N=C/c2cccs2)ccc1Cl 1.85 µM
C=C(C)Cn1cnc2c(oc3nc4c(cc32)CCCC4)c1=O 1.17 µM
NC(=O)c1sc2nc(-c3cccnc3)ccc2c1N 18.5 µM
